KCNQ2 pot: potentiators of rat KCNQ2 potassium channel; B-score at 10 µM; CHO-K1 KCNQ2, FluxOR thallium flux fluorescence; stronger effect = higher value; 310,000 compounds, 0.54% hits; O88943;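 active = fluorescence ratio B-score at least 3 SD of library B-scores, with initial fluorescence B-score within 3 of them, cut at about 5.3 in these data; same plate scores as AID 2156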;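 note: B-score of peak minus minimum over baseline fluorescence ratio after K+ and Tl+ stimulus; positive B-score means potentiation of KCNQ2 with more thallium influx and brighter signal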
KCNQ2 inh: inhibitors of rat KCNQ2 potassium channel | 310,000 compounds, 1.1% hits | O88943 | CHO-K1 KCNQ2, FluxOR thallium flux, 20 min; stronger effect = lower value | B-score at 10 µM;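 active = fluorescence ratio B-score at most minus 3 library SDs, with starting brightness B-score within 2 library SDs, cut at about -5.5 in these data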
Active calls of the source: *. Only some compounds are listed: those with a hit (about 1.6% of all), similar ones and a draw of the others.

`Clc1ccccc1Cc1noc(CN2CCN(c3cnccn3)CC2)n1` gave KCNQ2 inh inactive.
For O/N=C(/CCc1ccccc1)c1ccc2c(c1)OCCO2 the results were KCNQ2 pot -5.92 and KCNQ2 inh -5.92*.
For CS(=O)(=O)N(CC(=O)N1CCc2ccccc2C1)Cc1ccc(F)cc1 the results were KCNQ2 inh inactive.
For COCCn1nnnc1C(c1cc2cc(OC)ccc2[nH]c1=O)N1CCC(Cc2ccccc2)CC1 (stereo not given) the results were KCNQ2 pot 0.73 and KCNQ2 inh inactive.
`Cc1cccc(C)c1OCC(=O)Nc1ccccc1C(F)(F)F` gave KCNQ2 pot -7.01 and KCNQ2 inh -7.01*.
`CC(=O)Nc1ccc(NC(=O)C2(C)CC2(Cl)Cl)cc1` (stereo not given) gave KCNQ2 pot 1.33 and KCNQ2 inh inactive.
Screening CC(=O)N(c1ccccc1C)C1CCCC1 returned KCNQ2 pot 0.01 and KCNQ2 inh inactive.
Screening Cc1ccc(NC(=O)C(OC(=O)c2ccccc2Cl)c2ccccc2)cc1Cl (stereo not given) returned KCNQ2 inh inactive.
CC(C)OP(=O)(OC(C)C)C(NC(=O)c1ccc(Br)cc1)c1ccccc1 (stereo not given) was read as KCNQ2 pot -7.95 and KCNQ2 inh -7.95*.
CC(=O)Nc1ccc(NCN2C(=O)C3C4CCC(C4)C3C2=O)cc1 (stereo not given) was read as KCNQ2 pot 1.22 and KCNQ2 inh inactive.
`CCC(=O)N1CCc2cc(Br)cc(S(=O)(=O)N3CCC(C(=O)NC(C)C)CC3)c21` gave KCNQ2 inh inactive.
O=C(CN(Cc1ccccc1F)C(=O)Cn1nnc(-c2cccs2)n1)NC1CCCCC1 was read as KCNQ2 inh inactive.
Screening C[C@@H](C(=O)NCc1ccccn1)[C@H]1C[C@]1(C)[C@H](NC(=O)OCc1ccccc1)c1ccccc1 returned KCNQ2 pot -6.68 and KCNQ2 inh -6.68*.
Screening Cn1ncc(C#N)c1/N=C/N(Cc1ccccc1)Cc1ccccc1 returned KCNQ2 pot -5.71 and KCNQ2 inh -5.71*.
`CCCOc1ccc(C(=O)Nc2ccc3c(c2)OCCO3)cc1` gave KCNQ2 pot 1.06 and KCNQ2 inh inactive.
`COc1ccc(CNC(=O)C2CCCN(Cc3nc(-c4cccc(C)c4)oc3C)C2)cc1` (stereo not given) gave KCNQ2 pot -6.42 and KCNQ2 inh -6.42*.
CC(C)(C)c1ccc(CSc2nnc(-c3ccccn3)n2Cc2ccco2)cc1 was read as KCNQ2 pot -5.63 and KCNQ2 inh -5.63*.
For CC(NC(=O)/C(C#N)=C/c1ccc(OCC(=O)O)cc1)c1ccccc1 (stereo not given) the results were KCNQ2 inh inactive.
CC(=O)NC(CC(=O)NNC(=O)c1cc2ccccc2cc1O)c1ccccc1 (stereo not given) was read as KCNQ2 pot 0.01 and KCNQ2 inh inactive.
COC(=O)c1ccccc1NC(=O)CN1CCc2ccccc2C1 was read as KCNQ2 pot -7.84 and KCNQ2 inh -7.84*.
`O=C(Cc1ccc([N+](=O)[O-])cc1)N1N=C(c2ccncc2)CC1(O)C(F)(F)F` (stereo not given) gave KCNQ2 inh inactive.
Screening Cc1ccc(SCc2nc(N)nc(Nc3ccccc3C)n2)cc1C returned KCNQ2 pot 6.73* and KCNQ2 inh inactive.
For CCC(CC)C(=O)Nc1cc(Cl)ccc1C the results were KCNQ2 pot 0.56 and KCNQ2 inh inactive.
COc1ccc(/C(N)=N/OC(=O)Cc2cccs2)cc1 was read as KCNQ2 pot -7.01 and KCNQ2 inh -7.01*.
For Cc1cccc(-c2cc(C(=O)Nc3c(C)n(C)n(-c4ccccc4)c3=O)c3ccccc3n2)c1 the results were KCNQ2 pot -5.9 and KCNQ2 inh -5.9*.
`O=C(NC1CCCCC1)C1CC(=O)N(c2ccccc2)C1` (stereo not given) gave KCNQ2 inh inactive.
Screening CC(C)(C)NC(=O)C(=O)NNC(=O)c1cccc(Br)c1 returned KCNQ2 pot 6.65* and KCNQ2 inh inactive.
Cc1ccc(C)c2[nH]c(=O)c(CCNC(=O)c3ccco3)cc12 was read as KCNQ2 pot 1.04 and KCNQ2 inh inactive.
Screening CNC(=O)/C(=C\c1cccc(Oc2ccccc2)c1)NC(=O)c1ccccc1 returned KCNQ2 inh inactive.
CC(=O)Nc1ccc(NC(=O)[C@@H](NC(=O)N2C[C@H]3C[C@@H](C2)c2cccc(=O)n2C3)C(C)C)cc1 was read as KCNQ2 pot 1.75 and KCNQ2 inh inactive.
Screening Cc1ccc(NC(=O)c2sc(Cl)nc2-c2ccccc2)cc1 returned KCNQ2 inh inactive.
`CN(C)c1ccc(C2OC(=O)C(C)(C)C(=O)C2(C)C)cc1` (stereo not given) gave KCNQ2 inh inactive.
Screening Cn1c(Cc2cccs2)nnc1SCC(=O)N1CCCc2ccccc21 returned KCNQ2 inh inactive.
`COc1ccc(-c2nc(C(=O)NCC3CCCO3)cc3c2[nH]c2ccccc23)cc1` (stereo not given) gave KCNQ2 inh inactive.
O=C(c1cc(-c2ccc(Cl)cc2)nc2ccccc12)N1CCOCC1 was read as KCNQ2 inh inactive.
Screening Cc1cc(C)n(-c2nc3ccccc3c(=O)n2OCC(=O)N(C)C)n1 returned KCNQ2 pot 0.04 and KCNQ2 inh inactive.
Screening COc1ccc([C@H]2[C@H](C(=O)C(C)(C)C)N3N=Cc4ccccc4C3[C@]23N=C(c2ccccc2)OC3=O)cc1 (stereo not given in full) returned KCNQ2 pot -9.49 and KCNQ2 inh -9.49*.
Cc1ccc(NC(=S)NCC(C)CSc2ccc(Cl)cc2)cc1 (stereo not given) was read as KCNQ2 pot 13.3* and KCNQ2 inh inactive.
Cc1cc(C)cc(NC(=O)N2CCN(C/C=C/c3ccccc3)CC2)c1 was read as KCNQ2 inh inactive.
For O=C(NC1CCCCC1)N(Cc1cc2cc3c(cc2[nH]c1=O)OCCO3)C1CCCCC1 the results were KCNQ2 inh inactive.
NC(=O)C1CCN(CC(=O)Nc2ccc(S(=O)(=O)N3CCOCC3)cc2)CC1 was read as KCNQ2 pot 0.12 and KCNQ2 inh inactive.
Screening Cc1cc(C(=O)OC(C(=O)Nc2ccc(C)c(Cl)c2)c2ccccc2)c(C)o1 (stereo not given) returned KCNQ2 pot -5.77 and KCNQ2 inh -5.77*.
`O=C(COc1ccccc1)N(Cc1ccco1)c1ccc(O)cc1` gave KCNQ2 inh inactive.
For Cc1ccc(S(=O)(=O)c2c(C)nn(C(C)(C)C)c2OC(=O)C2CCCC2)cc1 the results were KCNQ2 inh inactive.
Screening CCN(C(=O)COC(=O)/C=C/c1c(C)nn(Cc2ccc(C)cc2)c1C)C1CCS(=O)(=O)C1 (stereo not given) returned KCNQ2 inh inactive.
Screening C[C@@H]1C(NC(=O)c2ccccc2)CC2CC1C2(C)C (stereo not given in full) returned KCNQ2 pot 0.02 and KCNQ2 inh inactive.
COc1ccccc1N1CCN(Cc2nc(N)nc(Nc3ccc(C)c(Cl)c3)n2)CC1 was read as KCNQ2 pot 8.89* and KCNQ2 inh inactive.
Screening COc1cc(CNCCc2c[nH]c3ccccc23)cc(Cl)c1OCC(N)=O returned KCNQ2 pot 1.87 and KCNQ2 inh inactive.
For O=S(=O)(c1ccc(Cl)cc1)N1CCN(C(=S)Nc2ccc(F)c(Cl)c2)CC1 the results were KCNQ2 pot 0.86 and KCNQ2 inh inactive.
For CC(=O)CSc1ccc(C(=O)O)cn1 the results were KCNQ2 pot 0.89 and KCNQ2 inh inactive.
O=C(Cc1csc(NC(=O)c2ccc(F)cc2)n1)NO was read as KCNQ2 pot -5.66 and KCNQ2 inh -5.66*.

Bioassay records as filed in PubChem.
